# Test results from PubChem BioAssay (EPA / NIEHS).
# Activity calls are given as the source filed them. How the source made its calls: active means hit-call score of the fitted dose curve at least 0.9, where 1 is the maximum; inactive means score below 0.9.
# Target: Paired box protein Pax-6 (Homo sapiens) (UniProt P26367)
# Experiment: ATG_Pax6_CIS: Attagene CIS-FACTORIAL HepG2 Assay for human Paired Box 6 (PAX6) (AID 2282956)
# Conditions: HepG2 CIS-FACTORIAL PAX6 reporter transcription, RNA readout; actives raise or lower the signal
# Experimental: ATG_CIS is a cell-based, multiplexed-readout assay that uses HepG2, a human liver cell line, with measurements taken at 24 hours after chemical dosing in a 24-well plate.ATG_Pax6_CIS is one of 52 assay component(s) measured or calculated from the ATG_CIS assay. It is designed to make measurements of mRNA induction, a form of inducible reporter, as detected with fluorescence intensity signals by Reverse transcription polymerase chain reaction (RT-PCR) and Capillary electrophoresis technology.Data from the assay component ATG_Pax6_CIS was analyzed into 1 assay endpoint. This assay endpoint, ATG_Pax6_CIS, was analyzed with bidirectional fitting relative to DMSO as the negative control and baseline of activity. Using a type of inducible reporter, measures of mRNA for gain or loss-of-signal activity can be used to understand the reporter gene at the transcription factor-level as they relate to the gene PAX6. Furthermore, this assay endpoint can be referred to as a primary readout, because this assay has produced multiple assay endpoints where this one serves a reporter gene function. To generalize the intended target to other relatable targets, this assay endpoint is annotated to the dna binding intended target family, where the subfamily is paired box protein.
# Human liver HepG2 cells are transiently transfected with multiple reporter transcription units (MRTUs) in 6-well plates using FuGene 6 reagent (Roche; 3 ml FuGene/1 mg DNA). The MRTU constructs are regulated by a cis-regulating element (promoter). […] A major difference between the CIS and TRANS system is that in CIS activities of endogenous TFs are measured, whereas the TRANS assay evaluates changes in activities of exogenous, chimeric NR-Gal4 proteins. […] At the end of 24 hour incubation, total RNA was isolated using TriZol reagent (Invitrogen). The isolated RNA is then reverse-transcribed using oligo(dT) primer and Mo-MLV reverse transcriptase (Invitrogen) with DNAse I (Ambion) treatment for 30 min. The one-tenth of the produced cDNA was amplified by PCR using Taq DNA polymerase (Invitrogen) and two reporter sequence-specific primers. The PCR products were fluorescently labeled by primer extension with 6-arboxyfluorescein (6-FAM) 5'-labeled reporter sequence-specific primer (2 min at 95 C, 20 s at 68 C and 10 min at 72 C) and these products were digested with 5U of HpaI (New England Biolabs) for 2h at 37 C. The fragments were purified using Qiaquick PCR columns (Qiagen), analyzed on an ABI 3130xL genetic analyzer (Applied Biosystems) with peak positions identified by using a set of X-rhodamine (ROX)-labeled MapMarker1000 molecular weight standards (BioVentures). The raw capillary electrophoresis data was processed using Attagraph software (Attagene).
# Paired box protein Pax-6 (Homo sapiens), sequence (P26367 whole entry, looked up): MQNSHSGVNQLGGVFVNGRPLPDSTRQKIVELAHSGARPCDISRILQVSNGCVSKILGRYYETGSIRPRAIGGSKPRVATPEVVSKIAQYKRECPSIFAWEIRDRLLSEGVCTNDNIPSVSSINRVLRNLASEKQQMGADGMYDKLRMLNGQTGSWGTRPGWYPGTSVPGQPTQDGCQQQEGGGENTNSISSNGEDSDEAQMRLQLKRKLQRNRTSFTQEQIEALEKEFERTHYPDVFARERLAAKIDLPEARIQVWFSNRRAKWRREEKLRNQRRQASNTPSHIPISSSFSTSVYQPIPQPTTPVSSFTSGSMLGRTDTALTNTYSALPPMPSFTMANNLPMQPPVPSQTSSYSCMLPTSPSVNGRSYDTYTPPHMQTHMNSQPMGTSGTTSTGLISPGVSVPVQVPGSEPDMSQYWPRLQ
SMILES,outcome,AC50
CN(C)CCC#N,inactive,
O=S(=O)(O)O,inactive,
O=[N+]([O-])c1cc(C(F)(F)F)c(Cl)c([N+](=O)[O-])c1Cl,,2.77 µM (active)
CCOC(=O)NC(=S)Nc1ccccc1NC(=S)NC(=O)OCC,inactive,
CCc1cccc(C)c1N(C(=O)CCl)[C@@H](C)COC,inactive,
CCNCC,inactive,
c1ccc(Nc2ccc3ccccc3c2)cc1,inactive,
CNC(=N[N+](=O)[O-])NCC1CCOC1 (stereo not given),inactive,
CCCCCCC1CCOC1=O (stereo not given),inactive,
Cc1ncc(C[n+]2csc(CCO)c2C)c(N)n1,inactive,
O=C1Nc2ccc(Cl)cc2C(c2ccccc2)=NC1O (stereo not given),inactive,
CN1C[C@H](C(=O)N[C@]2(C)O[C@@]3(O)[C@@H]4CCCN4C(=O)[C@H](Cc4ccccc4)N3C2=O)C=C2c3cccc4[nH]cc(c34)C[C@H]21,inactive,
C[C@]12CC[C@H](O)C[C@H]1CC[C@@H]1[C@@H]2C[C@@H](O)[C@]2(C)[C@@H](C3=CC(=O)OC3)CC[C@]12O,,0.513 µM (active)
C=CC(=O)OCCCCOC(=O)C=C,,52.4 µM (active)
S=c1[nH]c2ccccc2[nH]1,inactive,
CCOP(=O)(OCC)OCC,inactive,
CCCCCCCCCCCCCCCC[N+](C)(C)C,inactive,
Oc1ccc(Cl)cc1,inactive,
CC(C)(C)C(O)C(Oc1ccc(-c2ccccc2)cc1)n1cncn1 (stereo not given),inactive,
CC(C)COP(=O)(OCC(C)C)OCC(C)C,inactive,

SMILES,outcome,AC50
Oc1ccc(C2(c3ccc(O)cc3)c3ccccc3-c3ccccc32)cc1,,14.9 µM (active)
C[C@]12CC[C@H]3[C@@H](CC[C@@]45O[C@@H]4C(O)=C(C#N)C[C@]35C)[C@@H]1CC[C@@H]2O,,44.2 µM (active)
N#CC(c1ccccc1)c1ccccc1,inactive,
CN(C)N,inactive,
O=[N+]([O-])C=Cc1ccccc1,,21.1 µM (active)
BrCBr,inactive,
CC1(C)CC(=O)CC(C)(C)N1[O],inactive,
CN1C(=O)CCS(=O)(=O)C1c1ccc(Cl)cc1 (stereo not given),inactive,
COc1ccc(CO)cc1,inactive,
CSc1nc(N=[N+]=[N-])nc(NC(C)C)n1,inactive,
CCC1CCC(=O)O1 (stereo not given),inactive,
CC(=O)/C=C/c1ccccc1,,69 µM (active)
CC(C)(Cl)Cl,inactive,
CC(C)(c1cc(Cl)c(O)c(Cl)c1)c1cc(Cl)c(O)c(Cl)c1,,52.3 µM (active)
CNC(=O)Oc1cc(C)c(SC)c(C)c1,inactive,
Cc1ccc(N(SC(F)(Cl)Cl)S(=O)(=O)N(C)C)cc1,,17.9 µM (active)
CCOC(=O)N(C)N=O,inactive,
C=COCCCl,inactive,
C=CCN(CC=C)C(=O)C(Cl)Cl,inactive,
O=c1c2ccccc2c(=O)c2c1cc(Cl)c1[nH]c3c([nH]c12)c(Cl)cc1c(=O)c2ccccc2c(=O)c13,inactive,
